Source: PubChem BioAssay AID1159580 (chemical genetic matrix, 2015)
Values joined by “and” are separate entries in the source; they are usually repeats but may differ in a detail not shown here. Identical values can stand only once. The whole screen tested about 5,500 compounds, of which about 2,000 (36%) were called active. Inconclusive results (about 18%) are left out. Rule as the data show it: active = normalized growth mostly below about 0.91 (no sharp cut-off); inconclusive = no clear call, values can overlap the other calls; inactive = mostly above about 0.92. Some of the results follow.

Assay: chemical genetic growth profiling, strain panel (AID 1159580);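 also: tested at 20 µM; growth read once vehicle control cultures reached saturation at 30 °C; 1 = growth at the plate median or of vehicle wells; lower values mean less growth of the strain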
Settings: S. cerevisiae deletion strains, growth OD

Measured: normalized growth

Cc1cc(-c2ccccc2)nnc1NCCN1CCOCC1
inactive: locus YAL013W, strain DEP1, stronger effect = lower value 1 | locus YAL021C, strain ccr4, stronger effect = lower value 0.985 | locus YAL026C, strain drs2, stronger effect = lower value 0.991 | locus YAL030W, strain snc1, stronger effect = lower value 0.986 | locus YBL061C, strain skt5, stronger effect = lower value 0.991 | locus YBR009C, strain hhf1, stronger effect = lower value 0.989 | locus YBR021W, strain FUR4, stronger effect = lower value 0.999 | locus YBR023C, strain chs3, stronger effect = lower value 0.989 | locus YBR171W, strain sec66, stronger effect = lower value 0.977 | locus YBR229C, strain ROT2, stronger effect = lower value 1.01 | locus YBR231C, strain swc5, stronger effect = lower value 0.989 | locus YBR279W, strain paf1, stronger effect = lower value 0.986 | locus YCL011C, strain gbp2, stronger effect = lower value 0.983 | locus YCL016C, strain dcc1, stronger effect = lower value 0.984 | locus YCL029C, strain bik1, stronger effect = lower value 0.964 | locus YCL061C, strain MRC1, stronger effect = lower value 0.985 | locus YCL069W, strain vba3, stronger effect = lower value 0.988 | locus YCR088W, strain abp1, stronger effect = lower value 0.99 | locus YDL005C, strain med2, stronger effect = lower value 0.99 | locus YDL035C, strain GPR1, stronger effect = lower value 1.03 | locus YDL040C, strain nat1, stronger effect = lower value 0.992 | locus YDL074C, strain BRE1, stronger effect = lower value 0.986 | locus YDL101C, strain DUN1, stronger effect = lower value 0.995 | locus YDL134C, strain PPH21, stronger effect = lower value 1.01 | locus YDL185W, strain tfp1, stronger effect = lower value 0.941 | locus YDL192W, strain arf1, stronger effect = lower value 0.974 | locus YDR001C, strain nth1, stronger effect = lower value 0.99 | locus YDR069C, strain doa4, stronger effect = lower value 1 | locus YDR101C, strain arx1, stronger effect = lower value 0.977 | locus YDR137W, strain rgp1, stronger effect = lower value 0.991 | locus YDR150W, strain NUM1, stronger effect = lower value 0.992 | locus YDR159W, strain sac3, stronger effect = lower value 1.01 | locus YDR162C, strain NBP2, stronger effect = lower value 1.01 | locus YDR195W, strain ref2 0.974 | locus YDR297W, strain sur2, stronger effect = lower value 0.997 | locus YDR318W, strain mcm21, stronger effect = lower value 0.98 | locus YDR334W, strain swr1, stronger effect = lower value 0.983 | locus YDR335W, strain msn5, stronger effect = lower value 0.986 | locus YDR388W, stronger effect = lower value 0.986 | locus YDR392W, strain spt3, stronger effect = lower value 0.924 | locus YDR502C, strain sam2, stronger effect = lower value 1 | locus YEL003W, strain gim4, stronger effect = lower value 0.998 | locus YEL037C, strain rad23, stronger effect = lower value 0.994 | locus YEL061C, strain CIN8 (second series), stronger effect = lower value 0.991 | locus YEL061C, strain CIN8, stronger effect = lower value 0.997 | locus YER015W, strain faa2, stronger effect = lower value 0.997 | locus YER016W, strain bim1, stronger effect = lower value 1 | locus YER110C, stronger effect = lower value 0.982 | locus YER111C, strain swi4, stronger effect = lower value 0.985 | locus YER155C, strain BEM2 (second series), stronger effect = lower value 1 | locus YER155C, strain BEM2, stronger effect = lower value 1 | locus YER167W, strain BCK2, stronger effect = lower value 1 | locus YFR010W, strain ubp6, stronger effect = lower value 0.992 | locus YGL078C, strain dbp3, stronger effect = lower value 0.991 | locus YGL086W, strain mad1, stronger effect = lower value 1.01 | locus YGL167C, strain pmr1, stronger effect = lower value 0.991 | locus YGL173C, strain kem1, stronger effect = lower value 0.983 | locus YGL227W, strain vid30, stronger effect = lower value 0.987 | locus YGL240W, strain doc1, stronger effect = lower value 0.974 | locus YGL248W, strain PDE1, stronger effect = lower value 1.02 | locus YGL253W, strain hxk2, stronger effect = lower value 0.987 | locus YGR078C, strain PAC10, stronger effect = lower value 1 | locus YGR135W, strain pre9, stronger effect = lower value 0.993 | locus YGR229C, strain SMI1, stronger effect = lower value 1.03 | locus YGR252W, strain gcn5, stronger effect = lower value 1.13 | locus YHR013C, strain ard1, stronger effect = lower value 0.983 | locus YHR027C, strain rpn1, stronger effect = lower value 0.987 | locus YHR030C, strain SLT2, stronger effect = lower value 1 and 0.966 | locus YHR079C, strain IRE1 (second series), stronger effect = lower value 0.972 | locus YHR079C, strain IRE1, stronger effect = lower value 0.961 | locus YHR094C, strain hxt1, stronger effect = lower value 0.969 | locus YHR129C, strain ARP1, stronger effect = lower value 0.996 | locus YHR142W, strain chs7, stronger effect = lower value 0.981 | locus YHR200W, strain rpn10, stronger effect = lower value 0.97 | locus YIL066C, strain RNR3, stronger effect = lower value 1.01 | locus YIL073C, strain SPO22, stronger effect = lower value 0.953 | locus YIL125W, strain kgd1, stronger effect = lower value 0.977 | locus YIR030C, strain dcg1, stronger effect = lower value 0.979 | locus YJL092W, strain hpr5, stronger effect = lower value 0.988 | locus YJL095W, strain BCK1 (second series), stronger effect = lower value 0.99 | locus YJL095W, strain BCK1, stronger effect = lower value 0.976 and 0.961 | locus YJL115W, strain asf1, stronger effect = lower value 0.991 | locus YJL129C, strain trk1, stronger effect = lower value 0.968 | locus YJL134W, strain LCB3, stronger effect = lower value 1.01 | locus YJL154C, strain vps35, stronger effect = lower value 1 | locus YJL164C, strain tpk1, stronger effect = lower value 0.987 | locus YJL166W, strain qcr8, stronger effect = lower value 0.993 | locus YJL168C, strain set2, stronger effect = lower value 0.973 | locus YJL187C, strain SWE1 (second series), stronger effect = lower value 0.997 | locus YJL187C, strain SWE1, stronger effect = lower value 0.986 | locus YJR043C, strain POL32, stronger effect = lower value 0.99 | locus YJR066W, strain TOR1, stronger effect = lower value 0.918
